The supplement of paper PMC9492666
Structures can show the parent of a compound that is named as a salt.

Key:
HCC1937 = experiment: relative cell viability, compound + erastin, vs DMSO (fraction of DMSO control); higher = less growth inhibition; conditions: 72 h
MDA-MB-231 = experiment: as above; conditions: 72 h
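Also: viability read by CCK-8 kit in 96-well plates, part of a combination screen pairing lipid-metabolism-targeting compounds with erastin.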

Row | SMILES | relative cell viability (HCC1937) | relative cell viability (MDA-MB-231)
1 | CN(C)C(=O)Nc1cccc(-c2ccc(N(C)C)cc2)c1 [Atglistatin] + CCOc1ccccc1-n1c(C(C)N2CCN(C(=O)COc3ccc(Cl)cc3)CC2)nc2ccccc2c1=O [erastin] | 0.438 | 1.06
2 | Cc1cc(SCc2sc(-c3ccc(C(F)(F)F)cc3)nc2C)ccc1OCC(=O)O + CCOc1ccccc1-n1c(C(C)N2CCN(C(=O)COc3ccc(Cl)cc3)CC2)nc2ccccc2c1=O [erastin] | 0.529 | 0.558
3 | CN(C)C(=N)NC(=N)N [Metformin hydrochloride] + CCOc1ccccc1-n1c(C(C)N2CCN(C(=O)COc3ccc(Cl)cc3)CC2)nc2ccccc2c1=O [erastin] | 0.943 | 1.03
4 | CC1=C[C@]2(O)O[C@@]3(CC2=C(C)C)[C@@H](C)CC[C@@H]13 [Curcumenol] + CCOc1ccccc1-n1c(C(C)N2CCN(C(=O)COc3ccc(Cl)cc3)CC2)nc2ccccc2c1=O [erastin] | 0.55 | 0.639
5 | COc1ccc(-n2c(SCCCN3C(=O)c4cccc5cccc(c45)C3=O)nnc2-c2ccncc2)cc1 + CCOc1ccccc1-n1c(C(C)N2CCN(C(=O)COc3ccc(Cl)cc3)CC2)nc2ccccc2c1=O [erastin] | 0.437 | 0.658
6 | COc1ccc2[nH]cc(CCNC(C)=O)c2c1 [Melatonine] + CCOc1ccccc1-n1c(C(C)N2CCN(C(=O)COc3ccc(Cl)cc3)CC2)nc2ccccc2c1=O [erastin] | 0.585 | 0.693
7 | COc1ccc(/C=C/c2cc(O)cc(O[C@@H]3O[C@H](CO)[C@@H](O)[C@H](O)[C@H]3O)c2)cc1 [Deoxyrhapontin] + CCOc1ccccc1-n1c(C(C)N2CCN(C(=O)COc3ccc(Cl)cc3)CC2)nc2ccccc2c1=O [erastin] | 0.576 | 0.699
8 | CCC1C(O)C2C3CCC(C(C)CCO)C3(C)CCC2C2(C)CCC(O)CC12 (stereo not given) + CCOc1ccccc1-n1c(C(C)N2CCN(C(=O)COc3ccc(Cl)cc3)CC2)nc2ccccc2c1=O [erastin] | 0.656 | 0.58
9 | Cc1cccc(Nc2cc(Cl)nc(SCC(=O)O)n2)c1C [Pirinixic Acid] + CCOc1ccccc1-n1c(C(C)N2CCN(C(=O)COc3ccc(Cl)cc3)CC2)nc2ccccc2c1=O [erastin] | 0.602 | 0.74
10 | O=C(Oc1ccc([N+](=O)[O-])cc1)N1CCC(C(O)(c2ccc3c(c2)OCO3)c2ccc3c(c2)OCO3)CC1 + CCOc1ccccc1-n1c(C(C)N2CCN(C(=O)COc3ccc(Cl)cc3)CC2)nc2ccccc2c1=O [erastin] | 0.556 | 0.641
11 | C=C1C[C@]2(O)O[C@@]3(CC2=C(C)C)[C@@H](C)CC[C@@H]13 [Isocurcumenol] + CCOc1ccccc1-n1c(C(C)N2CCN(C(=O)COc3ccc(Cl)cc3)CC2)nc2ccccc2c1=O [erastin] | 0.566 | 0.662
12 | CC(C)OC(=O)C(C(=O)OC(C)C)=C1SC=CS1 [Malotilate] + CCOc1ccccc1-n1c(C(C)N2CCN(C(=O)COc3ccc(Cl)cc3)CC2)nc2ccccc2c1=O [erastin] | 0.459 | 0.644
13 | CCNC1(C(N)=O)CCN(c2ncnc3c2nc(-c2ccccc2Cl)n3-c2ccc(Cl)cc2)CC1 [Otenabant] + CCOc1ccccc1-n1c(C(C)N2CCN(C(=O)COc3ccc(Cl)cc3)CC2)nc2ccccc2c1=O [erastin] | 0.441 | 0.459
14 | CC1(C)CC[C@]2(C(=O)O[C@@H]3O[C@H](CO)[C@@H](O)[C@H](O)[C@H]3O)CC[C@]3(C)C(=CC[C@@H]4[C@@]5(C)CC[C@H](O[C@@H]6O[C@H](C(=O)O)[C@@H](O)[C@H](O)[C@H]6O[C@@H]6O[C@H](CO)[C@@H](O)[C@H](O)[C@H]6O)C(C)(C)[C@@H]5CC[C@]43C)[C@@H]2C1 [Ginsenoside Ro] + CCOc1ccccc1-n1c(C(C)N2CCN(C(=O)COc3ccc(Cl)cc3)CC2)nc2ccccc2c1=O [erastin] | 0.703 | 0.726
15 | COP(=O)(OC)OC(c1ccc(Cl)cc1)P(=O)(OC)OC (stereo not given) [Mifobate] + CCOc1ccccc1-n1c(C(C)N2CCN(C(=O)COc3ccc(Cl)cc3)CC2)nc2ccccc2c1=O [erastin] | 0.875 | 1.06
16 | O=C(O)c1cc(F)c2nc(N3[C@@H]4CC[C@H]3C[C@@H](OCc3c(-c5ccccc5OC(F)(F)F)noc3C3CC3)C4)sc2c1 [Tropifexor] + CCOc1ccccc1-n1c(C(C)N2CCN(C(=O)COc3ccc(Cl)cc3)CC2)nc2ccccc2c1=O [erastin] | 0.658 | 0.652
17 | O=C1C(SCCO)=C(SCCO)C(=O)c2ccccc21 + CCOc1ccccc1-n1c(C(C)N2CCN(C(=O)COc3ccc(Cl)cc3)CC2)nc2ccccc2c1=O [erastin] | 0.575 | 0.851
18 | O=C(/C=C/c1ccc(/C=C/C(=O)Nc2ccc(C3=NCCN3)cc2)cc1)Nc1ccc(C2=NCCN2)cc1 + CCOc1ccccc1-n1c(C(C)N2CCN(C(=O)COc3ccc(Cl)cc3)CC2)nc2ccccc2c1=O [erastin] | 0.554 | 0.346

Row | SMILES | relative cell viability (HCC1937) | relative cell viability (MDA-MB-231)
19 | O=c1cc(-c2ccc(O)c(-c3c(O)cc(O)c4c(=O)cc(-c5ccc(O)cc5)oc34)c2)oc2cc(O)cc(O)c12 [Amentoflavone] + CCOc1ccccc1-n1c(C(C)N2CCN(C(=O)COc3ccc(Cl)cc3)CC2)nc2ccccc2c1=O [erastin] | 0.438 | 0.715
20 | CCCCCCCCCCCCC/C=C/[C@@H](O)[C@@H](N)CO + CCOc1ccccc1-n1c(C(C)N2CCN(C(=O)COc3ccc(Cl)cc3)CC2)nc2ccccc2c1=O [erastin] | 0.248 | 0.363
21 | Cc1cc(C)c(S(=O)(=O)Nc2cccc(C(F)(F)F)c2)c(C)c1 + CCOc1ccccc1-n1c(C(C)N2CCN(C(=O)COc3ccc(Cl)cc3)CC2)nc2ccccc2c1=O [erastin] | 0.922 | 0.98
22 | CC[C@H]1[C@@H](O)[C@@H]2[C@H](CC[C@]3(C)[C@@H]([C@H](C)CCC(=O)O)CC[C@@H]23)[C@@]2(C)CC[C@@H](O)C[C@@H]12 [Obeticholic Acid] + CCOc1ccccc1-n1c(C(C)N2CCN(C(=O)COc3ccc(Cl)cc3)CC2)nc2ccccc2c1=O [erastin] | 0.616 | 0.771
23 | Cc1ccc(/C=C2\SC(=S)N(CCCCCC(=O)Nc3ccc(C(=O)O)c(O)c3)C2=O)cc1 + CCOc1ccccc1-n1c(C(C)N2CCN(C(=O)COc3ccc(Cl)cc3)CC2)nc2ccccc2c1=O [erastin] | 0.715 | 0.638
24 | Oc1ccc(/C=C/c2cc(O)cc(O)c2)cc1 [Resveratrol] + CCOc1ccccc1-n1c(C(C)N2CCN(C(=O)COc3ccc(Cl)cc3)CC2)nc2ccccc2c1=O [erastin] | 0.635 | 0.853
25 | c1cc(-c2cnn3cc(-c4ccc(OCCN5CCCCC5)cc4)cnc23)ccn1 [Dorsomorphin dihydrochloride] + CCOc1ccccc1-n1c(C(C)N2CCN(C(=O)COc3ccc(Cl)cc3)CC2)nc2ccccc2c1=O [erastin] | 0.0948 | 0.362
26 | CC(C)c1onc(-c2c(Cl)cccc2Cl)c1COc1ccc(/C=C/c2cccc(C(=O)O)c2)c(Cl)c1 + CCOc1ccccc1-n1c(C(C)N2CCN(C(=O)COc3ccc(Cl)cc3)CC2)nc2ccccc2c1=O [erastin] | 0.722 | 0.762
27 | O=c1ccc2cc(O)c(O)cc2o1 [Esculetin] + CCOc1ccccc1-n1c(C(C)N2CCN(C(=O)COc3ccc(Cl)cc3)CC2)nc2ccccc2c1=O [erastin] | 0.648 | 0.711
28 | CCC(=O)O[C@]1(C(=O)SCF)[C@H](C)C[C@H]2[C@@H]3C[C@H](F)C4=CC(=O)C=C[C@]4(C)[C@@]3(F)[C@@H](O)C[C@@]21C [Fluticasone propionate] + CCOc1ccccc1-n1c(C(C)N2CCN(C(=O)COc3ccc(Cl)cc3)CC2)nc2ccccc2c1=O [erastin] | 0.967 | 0.545
29 | CCc1ccc(N(CC(C)C)S(=O)(=O)c2ccc(OCC3CCOCC3)c(CO)c2)cc1 + CCOc1ccccc1-n1c(C(C)N2CCN(C(=O)COc3ccc(Cl)cc3)CC2)nc2ccccc2c1=O [erastin] | 0.508 | 0.604
30 | CCCCCCCCCCCCCCCC(=O)NCCO [Palmidrol] + CCOc1ccccc1-n1c(C(C)N2CCN(C(=O)COc3ccc(Cl)cc3)CC2)nc2ccccc2c1=O [erastin] | 0.91 | 0.938
31 | NC(N)=NN=Cc1cccc(Cl)c1Cl [Raphin1] + CCOc1ccccc1-n1c(C(C)N2CCN(C(=O)COc3ccc(Cl)cc3)CC2)nc2ccccc2c1=O [erastin] | 0.556 | 0.558
32 | Cn1c2cc([S+](C)[O-])sc2c2cnn(Cc3cccc(N)c3)c(=O)c21 (stereo not given) + CCOc1ccccc1-n1c(C(C)N2CCN(C(=O)COc3ccc(Cl)cc3)CC2)nc2ccccc2c1=O [erastin] | 0.61 | 0.745
33 | Cc1ccc(Oc2nc3cc(-c4ccc(-c5ccccc5)cc4)c(Cl)cc3[nH]2)cc1C(=O)O + CCOc1ccccc1-n1c(C(C)N2CCN(C(=O)COc3ccc(Cl)cc3)CC2)nc2ccccc2c1=O [erastin] | 0.553 | 0.629
34 | Cc1nc2ccc(NCc3cccc(C(F)(F)F)c3)cc2n(CCNC(=O)CO)c1=O + CCOc1ccccc1-n1c(C(C)N2CCN(C(=O)COc3ccc(Cl)cc3)CC2)nc2ccccc2c1=O [erastin] | 0.618 | 0.89
35 | O=C(OC(C(F)(F)F)C(F)(F)F)N1CCN(Cc2ccc(C(F)(F)F)cc2N2CCCC2)CC1 + CCOc1ccccc1-n1c(C(C)N2CCN(C(=O)COc3ccc(Cl)cc3)CC2)nc2ccccc2c1=O [erastin] | 0.583 | 0.74
